ELG1 DNA repair = inhibitors of ELG1-dependent DNA repair in HEK293T cells; AID 504467; Potency, µM (top dose mostly 46.1 µM), for the others: at the highest dose activity change, negative = inhibition, most hits filed as inhibitors; actives 2.3% (n = 330,000); HEK293T ELG1-luciferase reporter, luminescence, 16 h; DNA damage induced by 5-fluorouridine; further: potency means the concentration at half of the fitted maximal effect; nearly all actives have a fitted effect of over 55% in size
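HEK293T cells expressing luciferase-tagged ELG1 (2,000/well) received 5-Fluorouridine plus compound or DMSO for 16 hr at 37 °C. Luciferase was read by ONE-Glo luminescence after 30 min at room temperature.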
TDP1 cell noCPT = qHTS for Inhibitors of human tyrosyl-DNA phosphodiesterase 1 (TDP1): qHTS in cells in absence of CPT | DT40 Tdp1-/- hTDP1 cells, no CPT, ATP luminescence, 48 h | Potency, µM (titrated, usually from 46.2 µM), for the others: at the top dose activity change, negative = growth inhibition, usual class: inhibitors | actives 15% (n = 420,000); further: potency means the concentration at half of the fitted maximal effect; nearly all actives have a fitted effect of over 55% in size
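Readout: luminescence from CellTiter-Glo after 30 min in the dark at RT. Cells: DT40 Tdp1-/- with stable hTDP1, 400/well. Exposure: compounds alone, ≥48 hr, 37 °C.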
HT1080 IDH1KD tx = toxicity to HT-1080 IDH1 knockdown cells (counter line); HT-1080 IDH1 knockdown viability, ATP luminescence, 48 h; Potency, µM (titrated, usually from 46.1 µM), for inactives: at the top dose activity, negative = toxicity, usual class: cytotoxic; actives 2% (n = 360,000);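 further: potency means the concentration at half of the fitted maximal effect; 0% = DMSO wells and -100% = cell-free medium wells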
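After a 2 h attachment period, IDH1KD HT-1080 cells took pin-transferred compound for 48 h at 37 °C; ATP-based luminescence after 10 min room-temperature reagent incubation reported viability.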
TDP1 cell CPT = growth inhibition of DT40 Tdp1-/-;hTDP1 cells with camptothecin (screen for TDP1 inhibitors) | actives 12% (n = 420,000) | Potency, µM (doses to about 46.2 µM), for inactives: at the top dose activity change, negative = growth inhibition, actives largely listed as inhibitors | chicken DT40 Tdp1-/-;hTDP1 cells + 20 nM CPT, ATP luminescence, 48 h; further: potency means the concentration at half of the fitted maximal effect; nearly all actives have a fitted effect of over 55% in size
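Cell growth measured by CellTiter-Glo luminescence after a minimum 48 h, 37 C compound exposure with 20 nM CPT in Tdp1-knockout DT40 cells stably expressing hTDP1, seeded 400/well; qHTS titration format.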
HT1080-NT tox = kills 2HG-producing HT-1080-NT fibrosarcoma cells; HT-1080-NT fibrosarcoma viability, CellTiter-Glo ATP luminescence, 48 h; Potency, µM (top dose mostly 46.1 µM), for inactives: at the top dose activity, negative = less viability, actives largely listed as cytotoxic; actives 1.6% (n = 360,000); AID 686970;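 further: NT is the 2HG producing partner of a matched IDH1 knockdown line; potency means the concentration at half of the fitted maximal effect; 0% = DMSO-treated cells and -100% = media-only wells without cells; nearly all actives have a fitted effect of over 55% in size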
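Viability of the 2HG-overproducing fibrosarcoma line after 48 hours of compound exposure at 37 degrees C was determined by luminescence with CellTiter-Glo, and concentration-effect curves were then fitted and categorized.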
IL1B secr inh = inhibitors of inflammasome signaling (IL-1 beta secretion) | THP-1 LPS/ATP IL-1B secretion, AlphaLISA, 16 h; active compounds read low | activity change, % at 57.5 µM | actives 4.7% (n = 360,000); in the data active means activity change below about -50%; inconclusive means mostly about -30% to -49%
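Secreted IL-1B measured by AlphaLISA bead assay after 16 h compound exposure of THP-1 cells; compounds (final up to 57.5 uM) added 1 h before LPS (250 ng/mL) and ATP (1.25 mM) stimulation; lower signal means less secretion.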
An asterisk follows results filed as active; ? = inconclusive; . = no result given; ! = a repeat was not active; [ ] = dose if it differs, or a comment. A selection: hits, their analogues and other compounds. The true share with any hit is near 19%. Unless noted, the call rests on the fitted dose curve; in most records, active means well fitted curve in the direction sought with a large enough effect; inconclusive means small, poorly fitted or top-dose-only effect, or another doubt; inactive means no such curve, though single readings can be large; an effect the other way counts as inactive or inconclusive. Unless noted, on the % scale 0 is the no-effect control and ±100 the full control effect.

SMILES	ELG1 DNA repair	TDP1 cell noCPT	HT1080 IDH1KD tx	TDP1 cell CPT	HT1080-NT tox	IL1B secr inh
COC(=O)Cc1ccc(NC(=S)Nc2cccc(C)n2)cc1	?	18µM*	-17%	?	-13%	17
Cc1ccc(-n2c3c(cc(C(=O)Nc4cccc(Cl)c4)c2=O)C(=O)CC(C)(C)C3)cc1	.	-5%	.	-9%	.	.
COC(=O)c1cccc(NC(=O)CCc2c(C)noc2C)c1	19%	8%	0%	8%	-1%	48
Cc1ccccc1/C=C\c1nc2ccccc2c(=O)n1Cc1ccccc1	29µM*	?	-12%	?	-17%	?
Cc1nc2c(OCc3ccc(C(F)(F)F)cc3)cccn2c1N(C)CC1CC1	.	23µM*	?	?	6.5µM*	-19
CCCCCCCCCCCCCCCC[n+]1ccc(C)c2ccccc21	.	0.79µM*	.	0.71µM*	.	.
Cc1cc(C)c(NC(=O)CSc2nc3ccccc3c3nc(CCn4cncc4C)nn23)c(C)c1	.	15µM*	.	13µM*	.	.
Cc1ccc(C(=O)c2c(N)c(-c3nc(-c4ccc5c(c4)OCO5)cs3)c3ccccn23)cc1C	.	-26%	.	-10%	.	.
CC12CCC(=O)N1C(C(=O)OCC(=O)Nc1ccc(Cl)c(Cl)c1)CS2 (stereo not drawn)	17%	?	0%	-19%	-20%	-58*
Cc1nc2c(-c3ccc(F)cc3)c(C)nn2c(C)c1CCC(=O)N1CCN(c2ccc(F)cc2)CC1	?	18µM*	-2%	18µM*	-2%	-22
O=C(NCc1ccccc1)c1ccc(CS(=O)(=O)c2ccccc2)o1	-19%	16µM*	4%	2.6µM*	1%	-3
O=C(c1ccco1)N1CCN(c2ncccn2)CC1	?	15%	2%	21%	16%	14
OCC1(CC2CCCCO2)CCN(Cc2ccccc2-c2ccco2)CC1 (stereo not drawn)	-1%	-19%	0%	19%	-2%	-26
OC(c1ccccn1)(c1ccccn1)c1ccccn1	26%	?	?	?	?	14
COc1ccccc1N(C)S(=O)(=O)c1ccc(Cl)c(C(=O)N2CCC2)c1	11%	?	0%	16µM*	1%	17
Cc1ccc(C)c(NC(=O)CCN2CCCC(C)C2)c1 (stereo not drawn)	3%	-21%	8%	2%	9%	1
COc1ccc(NC(=O)Nc2cccc([N+](=O)[O-])c2)cc1Cl	?	9.2µM*	-5%	18µM*	-1%	-84*
Cc1ccc(-c2noc(CCC(=O)NCCCN3CCN(c4ccc(F)cc4)CC3)n2)cc1	?	7.3µM*	-12%[9.24 µM]	6.5µM*	23µM*	-68*
CC(C)(C)c1ccc(OCCCNC2CCCC2)cc1	8%	29µM*	?	?	?	-67*
Cc1ccc(NC(=O)Cn2c(-c3nonc3N)nc3ccccc32)cc1Cl	.	-4%	.	-13%	.	.
COc1cc(NC(=O)CSc2nc3nc(C)c(Cc4ccccc4)c(C)n3n2)cc(OC)c1	.	8.2µM*	.	21µM*	.	.
O=C(COc1ccccc1)N(Cc1ccccc1)c1nc(-c2ccccc2)cs1	0%	?	-21%	-27%	?	-4
CCC(=O)N1CCN(c2nc(CC)nc3sc4c(c23)CCCC4)CC1	?	?	-15%	-27%	-28%	-23
COCC(=O)Nc1nc(-c2ccc([N+](=O)[O-])cc2)cs1	3%	?	1%	-23%	11%	2
COc1ccc(NC(=O)CCc2nc3ccccc3c(=O)[nH]2)cc1S(=O)(=O)N1CCCCC1	26µM*	-26%	-12%	-26%	-17%	6
SMILES	ELG1 DNA repair	TDP1 cell noCPT	HT1080 IDH1KD tx	TDP1 cell CPT	HT1080-NT tox	IL1B secr inh
Cc1cnc(NC(=O)CCCc2nc3ccccc3s2)s1	?	23µM*	?	15µM*	?	10
O=C(NCCc1ccc(C(F)(F)F)cc1)C1CC(=O)N(Cc2ccccc2)C1 (stereo not drawn)	9%	-1%	-6%	-23%	8%[9.24 µM]	19
COc1ccc(NC(=O)c2cnc3ccccn3c2=O)c(OC)c1	.	-9%	7%	2%	8%	-17
O=C(NNC(=S)NC(=O)c1cccnc1)c1ccc(F)cc1	?	?	-12%	-26%	-8%	-3
CCN(CC)CCOc1ccc(Cc2ccccc2)cc1	.	21µM*!	.	24µM*!	.	.
COc1cc(C(=O)OCC(=O)N2CC(C)OC(C)C2)cc(OC)c1OC (stereo not drawn)	11%	-1%	15%	13%	22%	17
CN(C)Cc1ccccc1C(O)(c1ccccc1)c1ccccc1	-8%	?	-10%	29µM*	?	-71*
CC(C)n1nnnc1SCC(=O)N1N=C(c2cccs2)CC1c1cccs1 (stereo not drawn)	?	?	9%	-20%	-2%	-10
COc1cc(CNC(=O)c2cc(-c3cc(F)ccc3OC(C)C)n[nH]2)cc(OC)c1	.	?	?	16µM*	?	?
COc1ccc(S(=O)(=O)NC(=O)C2(C)CCN2C(=O)C2CCCCC2)cc1OC (stereo not drawn)	.	-1%	12%	?	20%	15
CCOC(=O)c1sc2nc(CSc3ccccc3)nc(NCCN(C)C)c2c1C	2%	?	?	16µM*	18µM*	?
O=C(CN1CCN(S(=O)(=O)c2ccc3c(c2)OCCO3)CC1)Nc1cccc(F)c1	-16%	-25%	-13%	-21%	-14%	-17
COc1ccc(-c2noc(C3CCCN(C(=O)Nc4ccccc4F)C3)n2)cc1 (stereo not drawn)	?	23µM*	-7%	?	-15%	1
Cc1cc(C)c2c(c1)-c1c(ssc1=S)C(C)(C)N2C(=O)CSc1nncn1C	?	23µM*	18µM*	26µM*	?	-11
O=C(NCc1ccccc1)c1nc(-c2c(F)cccc2F)oc1-c1ccccc1	.	18µM*	-15%	?	-17%	5
